This is an account of results in PubChem BioAssay (EPA / NIEHS).

The structures appear in SMILES notation. Records with an inconclusive call do not appear. Active and inactive are the calls of the source. How the source made its calls: active means hit-call score of the fitted dose curve at least 0.9, where 1 is the maximum; inconclusive means response in the unintended direction; inactive means score below 0.9.

A word on the AC50: it is the concentration giving half of the maximal activity seen.

The assay is described as follows: ACEA_ER_AUC_viability: ACEA Biosciences xCELLigence Real-Time Cell Analysis on Estrogen Receptor Agonism for Viability (AID 2283782). Summed up: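 Read-out: real-time electrical impedance (RT-CES) area under curve, loss of signal taken as reduced viability, normalized to DMSO baseline. T-47D cells, charcoal-stripped serum medium, compounds up to 100 uM final, continuous exposure, 80 h.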
With `O=S1(=O)OC(c2ccc(O)cc2)(c2ccc(O)cc2)c2ccccc21`, the call was inactive.

Take `CC(=O)C=CC1C(C)=CCC(C)C1(C)C` (stereo not given): the compound was classed as inactive.

In the case of `C=C1C2CCC(C2)C1(C)C` (stereo not given), the compound was classed as inactive.

For `CCC(C)C=O` (stereo not given), the AC50 was 39.7 µM (active).

In the case of `NC(CO)(CO)CO`, the outcome was inactive.

Consider `O=S(=O)(O)CC(O)CCl` (stereo not given), for which the call was inactive.

On to `CC(=O)OC1C2(C)CCC(C2)C1(C)C` (stereo not given), for which the result was inactive.

Turning to `Cc1ccc([N+](=O)[O-])cc1S(=O)(=O)O`, the call was inactive.

On to `CC[C@H]1OC(=O)[C@H](C)[C@@H](O[C@H]2C[C@@](C)(OC)[C@@H](O)[C@H](C)O2)[C@H](C)[C@@H](O[C@@H]2O[C@H](C)C[C@H](N(C)C)[C@H]2O)[C@](C)(O)C[C@@H](C)C(=NOCOCCOC)[C@H](C)[C@@H](O)[C@]1(C)O`, for which the call was inactive.

Take `CCCCOCCOC(=O)COc1nc(Cl)c(Cl)cc1Cl`: the call was inactive.

As for `CC=CCO`, the result was inactive.

With `CC(C)c1ccc(C#N)cc1`, the AC50 is 50 µM (active).

With `c1ccc(-c2ccccn2)nc1`, the AC50 was 34.1 µM (active).

For `O=CC1CC1`, the AC50 is 65 µM (active).

Take `Nc1ccc(Cl)cc1Cl`: the AC50 is 29.2 µM (active).

For `O=S(=O)(O)c1ccc2cc(O)c(S(=O)(=O)O)cc2c1`, the AC50 was 50 µM (active).

With `CCN(Cc1cccc(S(=O)(=O)O)c1)c1ccc(C(=C2C=CC(=[N+](CC)Cc3cccc(S(=O)(=O)[O-])c3)C=C2)c2ccccc2)cc1`, the result was inactive.

For `CC(C)=CC1CC(C)CCO1` (stereo not given), the compound was called inactive.

As to `O=C1CCCN1CCO`, the result was inactive.

As to `CCCCCCCC(C)=O`, the outcome was inactive.

On to `CCc1c(C(=O)O)c(=O)cnn1-c1ccc(Cl)cc1`, for which the AC50 is 31.4 µM (active).

For `CCCC(=O)OCc1ccccc1`, the call was inactive.

As for `O=C1C=CC(=O)O1`, the call was inactive.

On to `O=C1CCC(=O)N1Cl`, for which the compound was called inactive.

Regarding `OCCCS`, the AC50 was 44.4 µM (active).

For the compound `CC(CC=O)c1ccccc1` (stereo not given), the AC50 is 50 µM (active).

`OCCc1ccncc1`: the compound was called inactive.

Take `C=CC(=O)OCCOC(=O)C=C`: the AC50 is 32.3 µM (active).

Consider `C=C(C)C(=O)OCC(C)C`, for which the call was inactive.

In the case of `O=C1C(N(CO)C(=O)NCO)N(CO)C(=O)N1CO` (stereo not given), the outcome was inactive.

Take `Cc1cccc(N)n1`: the call was inactive.

With `COC(=O)c1sccc1S(N)(=O)=O`, the compound was called inactive.

With `CCC(C)(C)C1CCCCC1OC(C)=O` (stereo not given), the compound was classed as inactive.

With `O=[N+]([O-])C1(Br)COCOC1`, the AC50 was 8.14 µM (active).

Turning to `C1=CCCC1`, the compound was classed as inactive.
